The source made the active and inactive calls. The calls were made as follows: active = hit-call score of the fitted dose curve at least 0.9, where 1 is the maximum; inactive = score below 0.9.
Experiments:
[1] = read-out: Cyclin D1 (CCND1), CCND1 (gene 595); assay: LTEA_HepaRG_CCND1: Life Technologies and Expression Analysis (LTEA) Assay for Cyclin D1 (CCND1) using HepaRG (AID 2283451); conditions: mRNA level, 48 h; actives raise or lower the signal;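 as to AC50: TaqMan qRT-PCR transcript level normalised to ACTB GAPDH and POLR2A housekeeping genes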
How it was run: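 HepaRG plated 48 h, medium switched to serum-free induction medium, chemicals added in duplicate (top 100 uM, half-log steps, 0.5% DMSO) for 48 h, cells lysed, RNA measured by TaqMan qRT-PCR.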

[2] = read-out: catalase (CAT), CAT (gene 847); assay: LTEA_HepaRG_CAT: Life Technologies and Expression Analysis (LTEA) Assay for catalase (CAT) using HepaRG (AID 2283452); conditions: mRNA level, 48 h; actives raise or lower the signal
How it was run: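 Expression of CAT was quantified by TaqMan qRT-PCR with ACTB/GAPDH/POLR2A normalization after 48 h chemical exposure of HepaRG. Eight-point half-log series, top 100 uM, in 0.5% DMSO; gain or loss fitted against vehicle.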

[3] = read-out: flavin-containing dimethylaniline monooxygenases 3 (FMO3), FMO3 (gene 2328); assay: LTEA_HepaRG_FMO3: Life Technologies and Expression Analysis (LTEA) Assay for flavin-containing dimethylaniline monooxygenases 3 (FMO3) using HepaRG (AID 2283453); conditions: mRNA level, 48 h; actives raise or lower the signal;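 as to AC50: FMO3 transcript by TaqMan qRT-PCR normalized to ACTB GAPDH and POLR2A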
How it was run: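 HepaRG, 48 h exposure, 8-pt half-log series from 100 uM, 0.5% DMSO vehicle, duplicates; FMO3 transcript by Fluidigm TaqMan qRT-PCR, housekeeping-normalized; gain/loss fit vs DMSO.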

[4] = read-out: Cytochrome P450 (CYP1A1), CYP1A1 (gene 1543); assay: LTEA_HepaRG_CYP1A1: Life Technologies and Expression Analysis (LTEA) Assay for Cytochrome P450 (CYP1A1) using HepaRG (AID 2283454); conditions: mRNA level, 48 h; actives raise or lower the signal
How it was run: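 HepaRG, 48 h post-plating switched to serum-free induction medium; 8-pt conc-response (top 100 uM, half-log, 0.5% DMSO), duplicates, 48 h. Lysis in RLT, TaqMan qRT-PCR for CYP1A1; gain or loss vs DMSO.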

[5] = read-out: CFLAR gene, CFLAR (gene 8837); assay: LTEA_HepaRG_CFLAR: Life Technologies and Expression Analysis (LTEA) Assay for CFLAR gene using HepaRG (AID 2283455); conditions: mRNA level, 48 h; actives raise or lower the signal
How it was run: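 HepaRG, 48 h exposure, 8-pt conc-response (100 uM top, half-log), 0.5% DMSO vehicle, duplicates. CFLAR expression by qRT-PCR; ACTB/GAPDH/POLR2A normalization; gain or loss fit vs DMSO baseline.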

[6] = read-out: Forkhead box O1 (FOXO1), FOXO1 (gene 2308); assay: LTEA_HepaRG_FOXO1: Life Technologies and Expression Analysis (LTEA) Assay for Forkhead box O1 (FOXO1) using HepaRG (AID 2283456); conditions: mRNA level, 48 h; actives raise or lower the signal
How it was run: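 Readout is FOXO1 transcript level by multiplexed qRT-PCR against three housekeeping genes, curve-fitted in both directions relative to 0.5% DMSO vehicle. Human HepaRG cultures received chemicals for 48 h, up to 100 uM in half-log steps.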

[7] = read-out: ABC Transporter (ABCB1), ABCB1 (gene 5243); assay: LTEA_HepaRG_ABCB1: Life Technologies and Expression Analysis (LTEA) Assay for ABC Transporter (ABCB1) using HepaRG (AID 2283460); conditions: mRNA level, 48 h; actives raise or lower the signal
How it was run: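 Expression of ABCB1 was quantified by qRT-PCR against three housekeeping genes after human HepaRG cultures received test chemicals for 48 hours. Concentrations spanned eight half-log steps topping at 100 uM in 0.5% DMSO; gain or loss of signal was fitted relative to vehicle.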

[8] = read-out: growth arrest and DNA damage 45 (GADD45B), GADD45B (gene 4616); assay: LTEA_HepaRG_GADD45B: Life Technologies and Expression Analysis (LTEA) Assay for growth arrest and DNA damage 45 (GADD45B) using HepaRG (AID 2283461); conditions: mRNA level, 48 h; actives raise or lower the signal
How it was run: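 HepaRG, ~100,000 cells/well, 48 h plating; serum-free induction medium; cpd 100 uM top, half-log x8, 0.5% DMSO, duplicate, 48 h; lysis in RLT, RNA isolation, qRT-PCR; norm ACTB/GAPDH/POLR2A; bidirectional fit vs DMSO.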

[9] = read-out: ABC Transporter (ABCB11), ABCB11 (gene 8647); assay: LTEA_HepaRG_ABCB11: Life Technologies and Expression Analysis (LTEA) Assay for ABC Transporter (ABCB11) using HepaRG (AID 2283463); conditions: mRNA level, 48 h; actives raise or lower the signal
How it was run: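 ABCB11 transcript levels are read by Fluidigm TaqMan qRT-PCR after 48 h chemical treatment of human HepaRG cells. Concentrations span 100 uM downward in half-log steps with 0.5% DMSO; gain or loss is fitted against DMSO controls.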

[10] = read-out: ABC Transporter (ABCC2), ABCC2 (gene 1244); assay: LTEA_HepaRG_ABCC2: Life Technologies and Expression Analysis (LTEA) Assay for ABC Transporter (ABCC2) using HepaRG (AID 2283464); conditions: mRNA level, 48 h; actives raise or lower the signal
How it was run: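 HepaRG, 48 h post-plating; serum-free induction medium; cpd 8-pt, 100 uM top, half-log, 0.5% DMSO, duplicate, 48 h. Readout: ABCC2 mRNA by qRT-PCR, norm. ACTB/GAPDH/POLR2A. Bidirectional fit vs DMSO baseline.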

[11] = read-out: Broad substrate specificity ATP-binding cassette transporter ABCG2 (Homo sapiens) (UniProt Q9UNQ0); assay: LTEA_HepaRG_ABCG2: Life Technologies and Expression Analysis (LTEA) Assay for ABC Transporter (ABCG2) using HepaRG (AID 2283465); conditions: mRNA level, 48 h; actives raise or lower the signal
How it was run: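 Read-out is ABCG2 mRNA induction or loss quantified by qRT-PCR after 48 h chemical treatment of human HepaRG cells, normalized to three housekeeping genes. Concentrations reached 100 uM top in half-log steps; fitting was bidirectional against 0.5% DMSO.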

[12] = read-out: ATP-citrate lyase (ACLY), ACLY (gene 47); assay: LTEA_HepaRG_ACLY: Life Technologies and Expression Analysis (LTEA) Assay for ATP-citrate lyase (ACLY) using HepaRG (AID 2283466); conditions: mRNA level, 48 h; actives raise or lower the signal
How it was run: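 HepaRG, 48 h exposure, 8-pt half-log dilutions (top 100 uM), 0.5% DMSO. Readout: ACLY mRNA, TaqMan qRT-PCR, housekeeping-normalized (ACTB/GAPDH/POLR2A). Bidirectional curve fit vs DMSO.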

[13] = read-out: Peroxisomal acyl-coenzyme A oxidase 1 (ACOX1) gene, ACOX1 (gene 51); assay: LTEA_HepaRG_ACOX1: Life Technologies and Expression Analysis (LTEA) Assay for Peroxisomal acyl-coenzyme A oxidase 1 (ACOX1) gene using HepaRG (AID 2283467); conditions: mRNA level, 48 h; actives raise or lower the signal
How it was run: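 Measured by qRT-PCR against three housekeeping genes: ACOX1 transcript change in human HepaRG cells after 48 h dosing. Concentrations ran up to 100 uM in half-log steps. Curves were fitted bidirectionally relative to 0.5% DMSO.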

[14] = read-out: Alkaline Phosphatase, Placental (ALPP) gene, ALPP (gene 250); assay: LTEA_HepaRG_ALPP: Life Technologies and Expression Analysis (LTEA) Assay for Alkaline Phosphatase, Placental (ALPP) gene using HepaRG (AID 2283468); conditions: mRNA level, 48 h; actives raise or lower the signal
How it was run: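 HepaRG, 48 h plating then 48 h dosing, serum-free induction medium, 0.5% DMSO. 8 conc, half-log, max 100 uM, duplicates. Endpoint: ALPP transcript by qRT-PCR, housekeeping-normalized; gain or loss fitted vs DMSO.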

[15] = read-out: Bcl-2 (BAD) gene, BAD (gene 572); assay: LTEA_HepaRG_BAD: Life Technologies and Expression Analysis (LTEA) Assay for Bcl-2 (BAD) gene using HepaRG (AID 2283469); conditions: mRNA level, 48 h; actives raise or lower the signal
How it was run: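 BAD transcript change, measured by qRT-PCR against three housekeeping genes and fitted in both directions relative to 0.5% DMSO, after 48 h chemical treatment of human HepaRG liver cells at concentrations up to 100 uM.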

[16] = read-out: Bcl-2 (BAX) gene, BAX (gene 581); assay: LTEA_HepaRG_BAX: Life Technologies and Expression Analysis (LTEA) Assay for Bcl-2 (BAX) gene using HepaRG (AID 2283470); conditions: mRNA level, 48 h; actives raise or lower the signal
How it was run: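 Differentiated human HepaRG cells, plated 48 h then switched to serum-free induction medium, were exposed 48 h to 8 half-log concentrations up to 100 uM in 0.5% DMSO; BAX mRNA measured by qRT-PCR, normalized to ACTB, GAPDH, POLR2A.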

[17] = read-out: growth arrest and DNA damage 45 (GADD45A), GADD45A (gene 1647); assay: LTEA_HepaRG_GADD45A: Life Technologies and Expression Analysis (LTEA) Assay for growth arrest and DNA damage 45 (GADD45A) using HepaRG (AID 2283458); conditions: mRNA level, 48 h; actives raise or lower the signal
How it was run: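 Differentiated HepaRG cells were exposed in duplicate for 48 h in serum-free induction medium to 8-point half-log concentrations up to 100 uM in 0.5% DMSO. GADD45A mRNA was measured by TaqMan qRT-PCR, normalized to ACTB, GAPDH and POLR2A, with bidirectional fitting versus DMSO.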

[18] = read-out: ABC Transporter (ABCC3), ABCC3 (gene 8714); assay: LTEA_HepaRG_ABCC3: Life Technologies and Expression Analysis (LTEA) Assay for ABC Transporter (ABCC3) using HepaRG (AID 2283462); conditions: mRNA level, 48 h; actives raise or lower the signal
How it was run: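 Human HepaRG, 48 h dosing, 8-pt half-log series from 100 uM, 0.5% DMSO vehicle, duplicates. ABCC3 mRNA by TaqMan qRT-PCR, housekeeping-normalized; bidirectional curve fit vs DMSO.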

[19] = CEETOX_H295R_TESTO: CeeTox H295R High-throughput Steroidogenesis Assay for Testosterone (TESTO) (AID 2283457); conditions: actives raise or lower the signal
How it was run: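 H295R, passage ≤10, 48 h dosing; media extracted with MTBE → HPLC-MS/MS for testosterone; 7-pt standard curve sets LLOQ/ULOQ; bidirectional fit vs DMSO; MTT viability same wells.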

Measured: AC50

Chain of Broad substrate specificity ATP-binding cassette transporter ABCG2 (Homo sapiens) (Q9UNQ0 whole entry, looked up): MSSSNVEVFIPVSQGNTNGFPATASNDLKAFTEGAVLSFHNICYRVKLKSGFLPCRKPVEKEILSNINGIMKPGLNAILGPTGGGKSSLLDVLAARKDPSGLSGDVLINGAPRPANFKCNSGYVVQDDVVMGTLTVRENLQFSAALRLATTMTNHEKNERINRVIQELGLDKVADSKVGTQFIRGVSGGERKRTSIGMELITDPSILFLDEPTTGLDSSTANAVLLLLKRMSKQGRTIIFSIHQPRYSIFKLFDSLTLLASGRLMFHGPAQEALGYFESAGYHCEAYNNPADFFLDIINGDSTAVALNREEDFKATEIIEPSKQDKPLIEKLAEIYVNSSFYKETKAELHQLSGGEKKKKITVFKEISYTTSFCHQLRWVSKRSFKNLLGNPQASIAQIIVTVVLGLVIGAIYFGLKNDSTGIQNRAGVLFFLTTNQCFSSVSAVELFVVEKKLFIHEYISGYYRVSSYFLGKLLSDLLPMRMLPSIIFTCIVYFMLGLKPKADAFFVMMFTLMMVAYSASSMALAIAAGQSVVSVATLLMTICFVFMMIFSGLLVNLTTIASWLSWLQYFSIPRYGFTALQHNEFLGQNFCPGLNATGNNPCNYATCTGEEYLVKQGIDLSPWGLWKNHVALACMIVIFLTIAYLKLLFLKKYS

CC(C)N1C(=O)N(c2ccccc2)CSC1=NC(C)(C)C
active: [2] 75.4 µM | [3] 91.2 µM | [7] 17.7 µM | [9] 94.4 µM | [11] 50 µM | [12] 84.3 µM | [14] 78.3 µM | [16] 77.4 µM
not listed: [17] | [18] | [19]
inactive: all other assays above

OC(c1ccc(Cl)cc1)(c1ccc(Cl)cc1)C(Cl)(Cl)Cl
active: [2] 71.2 µM | [4] 11.9 µM | [6] 79.5 µM | [9] 72.4 µM | [11] 50 µM | [13] 50 µM | [15] 70.1 µM | [16] 78.2 µM
not listed: [3] | [19]
inactive: all other assays above

COP(=S)(OC)SCn1nnc2ccccc2c1=O
active: [4] 50 µM | [11] 15.5 µM
not listed: [17] | [18]
inactive: all other assays above

CCC(C)n1c(=O)[nH]c(C)c(Br)c1=O (configuration not stated)
active: [1] 27.6 µM | [2] 40.4 µM | [3] 29 µM | [4] 5.11 µM | [8] 28.5 µM | [9] 30 µM | [13] 21.6 µM
not listed: [17] | [19]
inactive: all other assays above

Source: PubChem BioAssay (EPA / NIEHS)
